In PubChem BioAssay:
Where “and” joins values, the source holds several entries; their conditions need not be identical. Equal values may be shown once. Some compounds were tested as several samples or in several runs, with calls that do not always agree. Calls of active or inactive are those of the source.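 Rule for the calls, unless noted: active = mean z-score across replicates of 1.96 or higher in either the MELAS or the Rieske mutant cell line; inactive = the rest.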

Key:
[1] = phospholipid biosynthesis inhibitors in animal cells, primary screen, cell-based, LOPAC library, screen 4 (AID 1347384; call rule not given here); conditions: phospholipid biosynthesis inhibition screen, at 10 µM
[2] = survival rescue of mitochondrial mutant cells in low glucose, primary screen, MELAS cybrids, Rieske KO mouse fibroblasts, CellTiter-Glo (AID 1508586);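 note: z relative to plate mean and SD of compound and empty wells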
[3] = molecular target: NAD(+) hydrolase SARM1 (Homo sapiens) (UniProt Q6SZW1); assay: SARM1 TIR NADase inhibitors, cell lysate, NAD-Glo luminescence (AID 1508614;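 active = compound whose remaining NAD level is above about 45 nM, limit read from the data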;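 note: higher remaining NAD means stronger inhibition of SARM1 NADase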); conditions: SAM-TIR HEK293T lysate NADase, at 1 µM, stronger effect = higher value
[4] = molecular target: Mitogen-activated protein kinase 7 (Homo sapiens) (UniProt Q13164); assay: ERK5 transactivation activators in reporter cells, primary screen, cell-based, HTS (AID 1508626;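 active = luciferase signal above three times the same-plate solvent-only control wells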;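 note: luciferase driven by Gal4-ERK5 fusion binding five Gal4 sites before minimal TATA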); conditions: HeLa Gal4-ERK5 transactivation, 18 h, at 5 µM, stronger effect = higher value
[5] = viability rescue of complex I mutant cybrids, primary screen, cell-based, galactose medium, ATP luminescence (AID 1645843;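 active = z-score of at least 1.8 in each of two replicates, scored against plate mean and spread of sample wells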;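 note: positive z means more ATP and so rescue of galactose-driven cybrid death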); conditions: complex I mutant cybrid cells, 72 h, stronger effect = higher value
[6] = MELAS cybrid survival, CellTiter-Glo 48 h, stronger effect = higher value
[7] = Rieske KO mouse fibroblast survival, CellTiter-Glo 72 h

Chain of Mitogen-activated protein kinase 7 (Homo sapiens) (Q13164 whole entry, looked up, the tested form may be a part): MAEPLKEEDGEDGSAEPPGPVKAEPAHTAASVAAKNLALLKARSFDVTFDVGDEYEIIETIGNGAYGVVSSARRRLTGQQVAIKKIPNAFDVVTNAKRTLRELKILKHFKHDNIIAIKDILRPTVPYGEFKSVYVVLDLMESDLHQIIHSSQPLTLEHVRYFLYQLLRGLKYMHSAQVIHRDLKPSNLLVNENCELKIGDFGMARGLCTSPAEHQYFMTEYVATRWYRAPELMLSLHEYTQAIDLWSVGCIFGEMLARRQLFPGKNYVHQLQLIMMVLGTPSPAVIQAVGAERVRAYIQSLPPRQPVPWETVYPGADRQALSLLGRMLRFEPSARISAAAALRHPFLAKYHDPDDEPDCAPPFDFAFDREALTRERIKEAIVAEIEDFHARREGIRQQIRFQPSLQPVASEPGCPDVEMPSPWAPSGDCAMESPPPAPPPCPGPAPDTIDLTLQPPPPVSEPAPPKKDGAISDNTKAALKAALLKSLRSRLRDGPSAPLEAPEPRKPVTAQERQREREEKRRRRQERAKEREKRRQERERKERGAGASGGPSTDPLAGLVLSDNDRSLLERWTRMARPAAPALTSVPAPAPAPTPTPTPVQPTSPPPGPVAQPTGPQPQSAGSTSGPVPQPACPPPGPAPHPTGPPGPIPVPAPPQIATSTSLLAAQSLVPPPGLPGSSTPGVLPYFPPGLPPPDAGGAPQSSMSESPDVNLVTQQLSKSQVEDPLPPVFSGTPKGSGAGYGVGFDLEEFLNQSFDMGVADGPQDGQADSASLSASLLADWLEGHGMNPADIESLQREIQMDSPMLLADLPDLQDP
Chain of NAD(+) hydrolase SARM1 (Homo sapiens) (Q6SZW1 whole entry, looked up, the tested form may be a part): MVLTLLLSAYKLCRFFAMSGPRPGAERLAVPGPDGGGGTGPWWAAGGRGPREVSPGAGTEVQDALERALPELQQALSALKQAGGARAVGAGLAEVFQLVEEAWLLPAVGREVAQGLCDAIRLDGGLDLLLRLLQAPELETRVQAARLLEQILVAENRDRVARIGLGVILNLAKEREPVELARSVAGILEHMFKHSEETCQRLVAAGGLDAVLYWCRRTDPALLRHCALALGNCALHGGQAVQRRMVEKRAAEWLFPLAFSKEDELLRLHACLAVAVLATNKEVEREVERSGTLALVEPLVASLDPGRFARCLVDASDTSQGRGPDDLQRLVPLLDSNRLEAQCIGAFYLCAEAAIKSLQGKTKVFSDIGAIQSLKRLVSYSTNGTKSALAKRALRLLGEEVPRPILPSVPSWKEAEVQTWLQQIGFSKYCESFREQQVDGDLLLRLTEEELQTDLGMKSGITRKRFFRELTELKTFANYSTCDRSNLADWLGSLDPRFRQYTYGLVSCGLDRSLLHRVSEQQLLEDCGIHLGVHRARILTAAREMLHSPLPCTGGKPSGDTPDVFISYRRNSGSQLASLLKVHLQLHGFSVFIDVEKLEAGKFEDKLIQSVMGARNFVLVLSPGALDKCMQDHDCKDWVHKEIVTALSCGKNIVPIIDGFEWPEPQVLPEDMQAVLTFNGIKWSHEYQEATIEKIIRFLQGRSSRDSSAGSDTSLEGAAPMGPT

Row | Structure (SMILES) | outcome [1] | z-score [2, 6] | z-score [2, 7] | remaining NAD [3] | luciferase signal [4] | z-score [5]
1 | Clc1ccccc1C(c1ccccc1)(c1ccccc1)n1ccnc1 | inactive | -0.333 (inactive) and -0.755 (inactive) | 0.273 and 0.133 | 10 nM (inactive) | 72 AU (inactive) | -1.52 (inactive) and -1.44 (inactive)
2 | COC(=O)C1=C(C)NC(C)=C(C(=O)O[C@@H]2CCCN(Cc3ccccc3)C2)[C@@H]1c1cccc([N+](=O)[O-])c1 |  | 0.772 (inactive) | 0.352 |  |  | 
3 | OCCOCCN1CCN(C2=Nc3ccccc3Sc3ccccc32)CC1 |  | -0.365 (inactive) and 0.666 (inactive) and 0.0103 (inactive) | -0.209 and 0.244 and 1.08 | 10 nM (inactive) | 48 AU (inactive) | -0.095 (inactive) and 0.115 (inactive)
4 | C#CCN(C)Cc1ccccc1 | inactive | -0.298 (inactive) and 0.205 (inactive) | -0.334 and 0.464 | 10 nM (inactive) | 60 AU (inactive) | 0.465 (inactive) and 0.37 (inactive)
5 | CN(C)CCC(c1ccccc1)c1ccccn1 (configuration not stated) | inactive | 0.589 (inactive) and -0.102 (inactive) and 0.319 (inactive) | -0.594 and -0.285 and 0.31 | 10 nM (inactive) | 44 AU (inactive) | 0.62 (inactive) and -0.17 (inactive)
6 | Nc1ccc(N=Nc2ccccc2)c(N)n1 |  | 3.05 (active) and 0.049 (inactive) and 2.48 (active) | 0.473 and -0.21 and 1.1 | 10 nM (inactive) | 464 AU (active) | -0.225 (inactive)
7 | Cc1scc2c1N(C(=O)CN1CCN(C)CC1)c1ccccc1NC2=O | inactive | 0.644 (inactive) and 0.966 (inactive) | 0.467 and 0.592 | 10 nM (inactive) |  | 0.33 (inactive) and 0.02 (inactive) and 0.68 (inactive)
8 | NC(N)=NC(=O)Cc1c(Cl)cccc1Cl | inactive | -0.203 (inactive) and -0.668 (inactive) | 0.336 and -1.29 | 10 nM (inactive) |  | -0.06 (inactive) and -0.17 (inactive) and -0.035 (inactive)
9 | Brc1c(NC2=NCCN2)ccc2nccnc12 | inactive | -0.224 (inactive) and -0.413 (inactive) | -0.21 and -1.29 |  |  | 0.235 (inactive) and -0.385 (inactive) and -0.11 (inactive)
10 | COC(=O)[C@H]1[C@H]2C[C@@H]3c4[nH]c5cc(OC)ccc5c4CCN3C[C@H]2C[C@@H](OC(=O)c2cc(OC)c(OC)c(OC)c2)[C@@H]1OC | inactive | 0.355 (inactive) | 1.28 | 10 nM (inactive) | 64 AU (inactive) | -0.19 (inactive) and -0.39 (inactive)
11 | CC(=O)Oc1ccc(C(c2ccc(OC(C)=O)cc2)c2ccccn2)cc1 |  | -0.393 (inactive) and -0.251 (inactive) and -0.144 (inactive) | -0.124 and -0.26 and 0.348 | 10 nM (inactive) | 44 AU (inactive) | -0.6 (inactive)
12 | CCN(CC)CCNC(=O)c1cc(Cl)c(N)cc1OC | inactive | -1.13 (inactive) and 0.206 (inactive) and 0.37 (inactive) | -0.268 and 0.0241 and 0.87 | 10 nM (inactive) | 100 AU (inactive) | -0.285 (inactive) and 0.055 (inactive) and 0.595 (inactive)
13 | CCN(CC)CCOCCOC(=O)C1(c2ccccc2)CCCC1 | inactive | 0.546 (inactive) | 0.186 | 10 nM (inactive) | 36 AU (inactive) | -0.64 (inactive) and -0.655 (inactive)
